Here are results for one molecule from ChEMBL document CHEMBL1961873, “Compounds: GSK PKIS; Assays: Nanosyn kinase panel” (2012).

Test [1] addresses Sphingosine kinase 1 (Homo sapiens) (UniProt Q9NYA1). To be noted: at 1 µM.
The target in test [2] is T1, Sphingosine kinase 2 (Homo sapiens) (UniProt Q9NRA0).
T1 sequence (whole entry): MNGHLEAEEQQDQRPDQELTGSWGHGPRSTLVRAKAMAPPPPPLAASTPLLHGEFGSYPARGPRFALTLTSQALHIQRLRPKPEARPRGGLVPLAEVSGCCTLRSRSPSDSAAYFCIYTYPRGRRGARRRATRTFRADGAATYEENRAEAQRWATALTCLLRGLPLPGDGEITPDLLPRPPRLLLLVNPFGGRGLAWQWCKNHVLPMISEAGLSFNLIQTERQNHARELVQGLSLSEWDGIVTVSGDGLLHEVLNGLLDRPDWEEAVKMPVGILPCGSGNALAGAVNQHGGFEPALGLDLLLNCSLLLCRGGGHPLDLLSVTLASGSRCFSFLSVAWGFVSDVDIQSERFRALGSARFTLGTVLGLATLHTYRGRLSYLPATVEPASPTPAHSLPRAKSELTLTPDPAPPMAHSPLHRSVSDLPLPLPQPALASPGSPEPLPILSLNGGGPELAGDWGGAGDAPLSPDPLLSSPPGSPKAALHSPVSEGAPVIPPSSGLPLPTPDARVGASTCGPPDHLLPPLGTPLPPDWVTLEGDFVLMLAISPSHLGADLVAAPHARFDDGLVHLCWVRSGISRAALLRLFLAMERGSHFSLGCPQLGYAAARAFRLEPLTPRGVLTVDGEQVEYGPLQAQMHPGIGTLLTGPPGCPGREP
The note with it: at 0.1 µM.

Test [3] has as its target T1, Sphingosine kinase 2 (Homo sapiens). To be noted: at 1 µM.
In test [4] the target is Casein kinase II subunit alpha (Homo sapiens) (UniProt P68400). To be noted: at 0.1 µM.
Chain of Casein kinase II subunit alpha (Homo sapiens) (P68400 whole entry, looked up): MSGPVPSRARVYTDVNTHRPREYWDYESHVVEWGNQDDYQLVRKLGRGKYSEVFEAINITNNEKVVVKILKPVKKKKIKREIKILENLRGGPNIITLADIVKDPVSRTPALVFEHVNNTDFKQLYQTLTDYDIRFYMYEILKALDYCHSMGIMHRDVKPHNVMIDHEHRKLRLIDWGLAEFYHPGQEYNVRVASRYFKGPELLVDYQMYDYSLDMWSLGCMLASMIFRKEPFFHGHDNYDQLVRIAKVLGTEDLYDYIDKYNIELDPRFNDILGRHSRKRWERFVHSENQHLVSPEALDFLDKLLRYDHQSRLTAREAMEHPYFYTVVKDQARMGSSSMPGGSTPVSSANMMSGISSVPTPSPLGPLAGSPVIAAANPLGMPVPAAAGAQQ
Test [5] shares this target. The note with it: at 1 µM.
Test [6] concerns the target T2, Inhibitor of nuclear factor kappa-B kinase subunit alpha (Homo sapiens) (UniProt O15111).
T2 sequence (whole entry): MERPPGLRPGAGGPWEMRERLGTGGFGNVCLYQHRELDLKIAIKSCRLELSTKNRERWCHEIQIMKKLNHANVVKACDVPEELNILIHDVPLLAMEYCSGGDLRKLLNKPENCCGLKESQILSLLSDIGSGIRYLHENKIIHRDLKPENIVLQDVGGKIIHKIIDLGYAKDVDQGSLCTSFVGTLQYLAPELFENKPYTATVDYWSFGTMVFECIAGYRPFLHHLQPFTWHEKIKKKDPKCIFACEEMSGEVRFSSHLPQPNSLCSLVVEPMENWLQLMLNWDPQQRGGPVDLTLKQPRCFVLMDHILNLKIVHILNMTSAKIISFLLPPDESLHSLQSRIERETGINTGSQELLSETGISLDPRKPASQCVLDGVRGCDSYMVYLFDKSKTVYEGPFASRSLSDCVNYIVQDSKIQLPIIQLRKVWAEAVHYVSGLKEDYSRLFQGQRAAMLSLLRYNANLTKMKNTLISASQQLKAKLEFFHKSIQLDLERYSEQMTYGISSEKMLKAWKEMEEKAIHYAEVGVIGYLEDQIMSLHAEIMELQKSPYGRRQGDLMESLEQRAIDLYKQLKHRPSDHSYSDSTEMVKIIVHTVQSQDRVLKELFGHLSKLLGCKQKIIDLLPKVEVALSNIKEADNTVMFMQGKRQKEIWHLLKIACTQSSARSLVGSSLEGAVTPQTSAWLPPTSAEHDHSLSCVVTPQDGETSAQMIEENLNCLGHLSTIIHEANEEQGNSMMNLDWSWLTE
To be noted: at 0.1 µM.

The target of test [7] is T2, Inhibitor of nuclear factor kappa-B kinase subunit alpha (Homo sapiens). To be noted: at 1 µM.
The target in test [8] is T3, Inhibitor of nuclear factor kappa-B kinase subunit beta (Homo sapiens) (UniProt O14920).
T3 sequence (whole entry): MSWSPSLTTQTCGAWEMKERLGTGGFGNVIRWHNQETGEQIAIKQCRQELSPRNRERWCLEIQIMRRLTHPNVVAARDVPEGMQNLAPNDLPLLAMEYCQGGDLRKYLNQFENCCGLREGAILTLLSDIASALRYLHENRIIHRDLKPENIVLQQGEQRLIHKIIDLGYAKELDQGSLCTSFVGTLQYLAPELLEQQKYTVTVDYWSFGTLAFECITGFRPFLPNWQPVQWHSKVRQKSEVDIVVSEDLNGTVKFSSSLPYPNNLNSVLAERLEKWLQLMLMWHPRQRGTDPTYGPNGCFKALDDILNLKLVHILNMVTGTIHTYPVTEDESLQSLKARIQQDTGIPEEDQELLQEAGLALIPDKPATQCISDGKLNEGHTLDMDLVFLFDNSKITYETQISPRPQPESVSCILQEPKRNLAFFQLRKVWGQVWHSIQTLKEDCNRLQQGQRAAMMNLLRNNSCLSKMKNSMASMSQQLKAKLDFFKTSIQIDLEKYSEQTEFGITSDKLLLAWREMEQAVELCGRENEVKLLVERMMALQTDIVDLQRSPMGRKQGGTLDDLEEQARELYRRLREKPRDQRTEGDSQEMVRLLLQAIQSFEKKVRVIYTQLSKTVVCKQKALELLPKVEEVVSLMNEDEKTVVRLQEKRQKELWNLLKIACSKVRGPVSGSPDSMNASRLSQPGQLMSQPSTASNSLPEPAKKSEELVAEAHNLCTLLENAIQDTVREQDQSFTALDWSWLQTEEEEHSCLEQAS
The note with it: at 0.1 µM.

The target of test [9] is T3, Inhibitor of nuclear factor kappa-B kinase subunit beta (Homo sapiens). The note with it: at 1 µM.
The target of test [10] is T4, Inhibitor of nuclear factor kappa-B kinase subunit epsilon (Homo sapiens) (UniProt Q14164).
T4 sequence (whole entry): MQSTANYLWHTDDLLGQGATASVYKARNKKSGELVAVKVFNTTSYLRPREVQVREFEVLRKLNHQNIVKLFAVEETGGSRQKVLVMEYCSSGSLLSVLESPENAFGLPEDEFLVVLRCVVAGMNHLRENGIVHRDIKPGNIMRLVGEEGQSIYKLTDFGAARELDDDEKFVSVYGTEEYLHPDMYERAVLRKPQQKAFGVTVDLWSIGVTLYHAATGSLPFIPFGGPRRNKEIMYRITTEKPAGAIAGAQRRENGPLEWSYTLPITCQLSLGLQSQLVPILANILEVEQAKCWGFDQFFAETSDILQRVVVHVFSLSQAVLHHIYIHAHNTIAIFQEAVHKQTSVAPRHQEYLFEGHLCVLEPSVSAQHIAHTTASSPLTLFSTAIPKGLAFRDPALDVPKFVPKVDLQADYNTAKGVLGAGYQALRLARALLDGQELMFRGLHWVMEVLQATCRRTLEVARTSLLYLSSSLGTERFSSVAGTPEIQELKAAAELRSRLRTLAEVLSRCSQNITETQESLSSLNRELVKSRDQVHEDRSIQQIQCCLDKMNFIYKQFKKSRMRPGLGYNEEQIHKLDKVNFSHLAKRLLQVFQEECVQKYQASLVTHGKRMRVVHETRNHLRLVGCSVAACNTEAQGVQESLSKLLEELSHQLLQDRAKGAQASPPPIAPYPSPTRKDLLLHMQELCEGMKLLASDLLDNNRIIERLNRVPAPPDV
To be noted: at 0.1 µM.

For test [11], the target named is T4, Inhibitor of nuclear factor kappa-B kinase subunit epsilon (Homo sapiens). To be noted: at 1 µM.
Test [12] addresses T5, Serine/threonine-protein kinase Nek1 (Homo sapiens) (UniProt Q96PY6).
T5 sequence (whole entry): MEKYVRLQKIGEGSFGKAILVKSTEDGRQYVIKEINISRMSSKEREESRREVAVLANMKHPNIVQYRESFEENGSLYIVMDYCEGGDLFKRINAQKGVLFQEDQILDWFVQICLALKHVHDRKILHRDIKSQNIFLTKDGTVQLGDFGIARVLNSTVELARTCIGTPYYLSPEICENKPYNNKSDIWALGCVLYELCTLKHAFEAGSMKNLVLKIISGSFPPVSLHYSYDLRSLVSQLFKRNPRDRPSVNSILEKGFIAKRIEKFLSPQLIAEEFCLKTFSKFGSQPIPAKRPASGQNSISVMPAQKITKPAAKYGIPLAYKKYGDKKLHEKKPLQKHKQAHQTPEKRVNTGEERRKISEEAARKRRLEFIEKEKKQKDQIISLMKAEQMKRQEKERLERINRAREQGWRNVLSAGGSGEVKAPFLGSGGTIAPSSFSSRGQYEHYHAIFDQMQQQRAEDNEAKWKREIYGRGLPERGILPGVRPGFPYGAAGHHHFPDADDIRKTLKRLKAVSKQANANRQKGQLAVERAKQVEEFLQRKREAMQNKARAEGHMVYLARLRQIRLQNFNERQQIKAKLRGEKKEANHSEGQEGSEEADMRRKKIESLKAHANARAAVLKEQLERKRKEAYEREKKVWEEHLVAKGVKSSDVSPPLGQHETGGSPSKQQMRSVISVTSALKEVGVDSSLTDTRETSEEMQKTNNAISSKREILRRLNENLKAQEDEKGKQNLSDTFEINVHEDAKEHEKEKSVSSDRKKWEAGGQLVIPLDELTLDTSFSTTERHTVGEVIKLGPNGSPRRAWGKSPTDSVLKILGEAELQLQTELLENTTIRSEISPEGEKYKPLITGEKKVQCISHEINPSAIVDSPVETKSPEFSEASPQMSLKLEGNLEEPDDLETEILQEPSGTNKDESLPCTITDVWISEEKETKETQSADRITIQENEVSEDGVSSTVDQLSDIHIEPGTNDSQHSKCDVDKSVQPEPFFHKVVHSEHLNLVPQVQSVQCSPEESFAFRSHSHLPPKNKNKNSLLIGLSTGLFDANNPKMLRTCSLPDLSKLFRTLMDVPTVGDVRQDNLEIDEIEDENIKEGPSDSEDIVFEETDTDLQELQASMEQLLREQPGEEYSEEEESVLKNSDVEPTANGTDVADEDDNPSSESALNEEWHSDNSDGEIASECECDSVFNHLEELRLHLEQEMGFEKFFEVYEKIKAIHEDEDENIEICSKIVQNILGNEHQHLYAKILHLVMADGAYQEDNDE
The note with it: at 0.1 µM.

The target in test [13] is T5, Serine/threonine-protein kinase Nek1 (Homo sapiens). The note with it: at 1 µM.
The target of test [14] is T6, Serine/threonine-protein kinase Nek2 (Homo sapiens) (UniProt P51955).
T6 sequence (whole entry): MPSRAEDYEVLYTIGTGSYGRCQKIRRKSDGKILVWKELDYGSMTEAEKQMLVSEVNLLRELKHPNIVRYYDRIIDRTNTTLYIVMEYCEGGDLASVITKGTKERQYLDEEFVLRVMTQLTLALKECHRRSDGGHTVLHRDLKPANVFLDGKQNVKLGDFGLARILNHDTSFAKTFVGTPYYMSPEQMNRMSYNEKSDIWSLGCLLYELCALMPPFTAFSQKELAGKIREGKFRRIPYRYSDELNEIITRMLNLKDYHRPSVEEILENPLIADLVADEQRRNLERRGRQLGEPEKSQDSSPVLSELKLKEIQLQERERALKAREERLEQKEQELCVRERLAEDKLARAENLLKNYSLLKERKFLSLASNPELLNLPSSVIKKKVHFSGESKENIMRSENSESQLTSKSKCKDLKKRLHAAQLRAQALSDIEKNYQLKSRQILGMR
To be noted: at 0.1 µM.

In test [15] the target is T6, Serine/threonine-protein kinase Nek2 (Homo sapiens). To be noted: at 1 µM.
Test [16] addresses Serine/threonine-protein kinase Nek6 (Homo sapiens) (UniProt Q9HC98). To be noted: at 0.1 µM.
For test [17] the target is unchanged. The note with it: at 1 µM.
Test [18] concerns the target Serine/threonine-protein kinase Nek7 (Homo sapiens) (UniProt Q8TDX7). To be noted: at 0.1 µM.
Test [19] has the same target. The note with it: at 1 µM.
The target in test [20] is T7, Serine/threonine-protein kinase Nek9 (Homo sapiens) (UniProt Q8TD19).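 Further: reported value is the mean percent inhibition of NEK9.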
T7 sequence (whole entry): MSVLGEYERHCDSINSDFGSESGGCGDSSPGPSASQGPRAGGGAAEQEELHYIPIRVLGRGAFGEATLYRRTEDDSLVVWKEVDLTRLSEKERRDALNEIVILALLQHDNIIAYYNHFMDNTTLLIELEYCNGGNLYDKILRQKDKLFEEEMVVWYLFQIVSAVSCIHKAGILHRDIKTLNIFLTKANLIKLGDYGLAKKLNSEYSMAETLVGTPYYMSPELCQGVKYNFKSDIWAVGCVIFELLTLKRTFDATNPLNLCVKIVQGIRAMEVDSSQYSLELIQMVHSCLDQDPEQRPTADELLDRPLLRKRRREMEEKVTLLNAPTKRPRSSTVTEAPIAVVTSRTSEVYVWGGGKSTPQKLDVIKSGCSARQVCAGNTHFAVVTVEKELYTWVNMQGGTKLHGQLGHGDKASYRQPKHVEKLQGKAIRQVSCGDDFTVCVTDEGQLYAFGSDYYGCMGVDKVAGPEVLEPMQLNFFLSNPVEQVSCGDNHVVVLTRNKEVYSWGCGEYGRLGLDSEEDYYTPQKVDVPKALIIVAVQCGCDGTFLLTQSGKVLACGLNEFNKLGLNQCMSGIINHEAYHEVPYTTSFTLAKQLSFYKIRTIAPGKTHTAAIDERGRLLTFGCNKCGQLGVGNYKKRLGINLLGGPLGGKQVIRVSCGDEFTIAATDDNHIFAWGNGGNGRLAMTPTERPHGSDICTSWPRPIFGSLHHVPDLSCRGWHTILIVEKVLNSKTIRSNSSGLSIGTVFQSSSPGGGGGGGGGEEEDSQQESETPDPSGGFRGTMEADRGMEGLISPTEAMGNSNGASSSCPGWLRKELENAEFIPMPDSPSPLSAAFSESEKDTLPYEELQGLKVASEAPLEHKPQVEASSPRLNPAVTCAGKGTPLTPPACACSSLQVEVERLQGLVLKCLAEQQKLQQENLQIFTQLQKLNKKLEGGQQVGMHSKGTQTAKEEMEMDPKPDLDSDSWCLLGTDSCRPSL
To be noted: at 0.1 µM.

Chain of Serine/threonine-protein kinase Nek6 (Homo sapiens) (Q9HC98 whole entry): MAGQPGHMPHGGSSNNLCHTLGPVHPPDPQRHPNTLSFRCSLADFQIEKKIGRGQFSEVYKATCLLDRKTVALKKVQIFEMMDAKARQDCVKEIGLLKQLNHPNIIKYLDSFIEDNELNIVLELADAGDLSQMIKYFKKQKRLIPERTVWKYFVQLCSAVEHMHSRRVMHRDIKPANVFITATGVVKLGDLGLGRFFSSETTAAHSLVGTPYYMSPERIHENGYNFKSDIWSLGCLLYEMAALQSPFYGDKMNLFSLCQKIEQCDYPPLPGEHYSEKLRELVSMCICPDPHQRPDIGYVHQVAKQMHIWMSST
Chain of Serine/threonine-protein kinase Nek7 (Homo sapiens) (Q8TDX7 whole entry, looked up): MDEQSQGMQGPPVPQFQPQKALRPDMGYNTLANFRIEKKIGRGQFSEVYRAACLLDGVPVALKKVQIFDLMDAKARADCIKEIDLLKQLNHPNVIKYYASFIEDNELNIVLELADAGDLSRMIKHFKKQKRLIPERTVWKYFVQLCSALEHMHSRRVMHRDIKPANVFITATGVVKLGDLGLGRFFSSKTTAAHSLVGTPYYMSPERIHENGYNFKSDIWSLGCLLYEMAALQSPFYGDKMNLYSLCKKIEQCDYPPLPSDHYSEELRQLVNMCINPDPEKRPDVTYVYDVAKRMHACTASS
Chain of Sphingosine kinase 1 (Homo sapiens) (Q9NYA1 whole entry): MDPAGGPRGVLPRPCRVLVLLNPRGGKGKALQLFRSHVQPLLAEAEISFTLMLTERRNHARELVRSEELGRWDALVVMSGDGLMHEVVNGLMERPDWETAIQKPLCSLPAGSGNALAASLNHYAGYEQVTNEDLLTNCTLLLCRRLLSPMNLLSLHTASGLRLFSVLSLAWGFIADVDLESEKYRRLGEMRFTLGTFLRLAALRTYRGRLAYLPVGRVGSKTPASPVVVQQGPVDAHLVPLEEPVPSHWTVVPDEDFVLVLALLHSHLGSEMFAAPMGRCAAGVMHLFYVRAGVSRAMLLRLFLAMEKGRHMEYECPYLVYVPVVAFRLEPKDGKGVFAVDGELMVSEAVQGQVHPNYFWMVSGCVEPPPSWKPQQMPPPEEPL

Take `COc1ccc(-c2cc(-c3c[nH]nc3-c3ccccn3)ccn2)cc1`: the inhibition in test [1] is 0.76%; in test [2], -1.45%; in test [3], -1.01%; in [4] it was 5.84%; in [5] it was 8.65%; in test [6], -3.06%. For the same molecule, the inhibition was determined as 10.5% in test [7]; 7.11% in test [8]; 8.08% in [9]; 7.81% in test [10]; 9.71% in [11]; 2.15% in [12]. In addition, the inhibition came to 3.74% in test [13]; 5.8% in test [14]; 4.88% in test [15]; 2.87% in [16]; 4.34% in test [17]; 2.27% in test [18]. The inhibition was 3.19% in test [19] and 7.56% in test [20].

In general, inhibition refers to the relative decrease from the control value, in per cent.
